A selection: hits, their analogues and other compounds. The true share with any hit is near 2.6%.
LT uptake inh: anthrax lethal toxin internalization inhibition; Cells, anthrax lethal toxin internalization, FRET ratio (460/530); Potency, µM (doses to about 40 µM), for the others: at the highest dose activity change, negative = inhibition, most hits filed as inhibitors; 70,000 compounds, 0.67% hits; AID 912; note: % is set by controls: 0 for no effect and ±100 for the full control effect; nearly all actives have a fitted effect of over 50% in size
Prx2 Sm inh: inhibitors of Schistosoma mansoni peroxiredoxin 2; S. mansoni Prx2 activity coupled to TGR/GSH (TGR is thioredoxin glutathione reductase), NADPH fluorescence loss, qHTS; Potency, µM; 65,000 compounds, 0.07% hits; AID 448
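Coupled assay in which S. mansoni TGR passes NADPH reducing equivalents via glutathione to Prx2, which reduces H2O2. Compounds were preincubated 15 min at room temperature with 25 nM TGR/50 nM Prx2 mix. Kinetic NADPH fluorescence loss (ex 365/em 450 nm) was monitored.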
AmpC inh no det: inhibitors of E. coli AmpC beta-lactamase without detergent. P00811. AmpC nitrocefin hydrolysis, absorbance 480 nm, no detergent. Potency, µM (titrated, usually from 28.7 µM), for inactives: at the highest dose activity change, negative = inhibition. 71,000 compounds, 1.8% hits; note: % of control where 0% means no effect
Target sequence (P00811 whole entry, looked up): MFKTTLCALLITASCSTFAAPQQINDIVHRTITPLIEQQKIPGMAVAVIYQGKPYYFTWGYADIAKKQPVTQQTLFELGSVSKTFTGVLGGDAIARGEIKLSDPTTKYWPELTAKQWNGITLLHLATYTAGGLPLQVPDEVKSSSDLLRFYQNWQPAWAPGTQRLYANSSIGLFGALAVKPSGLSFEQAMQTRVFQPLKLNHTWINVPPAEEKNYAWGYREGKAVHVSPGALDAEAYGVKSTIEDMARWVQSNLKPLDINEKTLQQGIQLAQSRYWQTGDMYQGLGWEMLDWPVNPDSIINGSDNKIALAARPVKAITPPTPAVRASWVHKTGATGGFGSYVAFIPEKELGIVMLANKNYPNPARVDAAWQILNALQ
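AmpC in 20 mM phosphate buffer pH 7.0 was preincubated 15 min at room temperature with compounds. Nitrocefin (800 uM stock) was then added and hydrolysis followed at 480 nm every 20 s for 4 min.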
AmpC det inh: AmpC beta-lactamase inhibition, detergent assay; P00811; 71,000 compounds, 0.09% hits; AID 584; Potency, µM (doses to about 28.7 µM), for inactives: at the top dose activity change, negative = inhibition; purified AmpC, nitrocefin hydrolysis with detergent; active = well fitted curve in the direction sought with a large enough effect; inconclusive = small, poorly fitted or top-dose-only effect; note: % is set by controls: 0 for no effect and ±100 for the full control effect
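E. coli AmpC (5.3 nM) in 20 mM phosphate pH 7.0 with 0.01% Triton X-100, preincubated 15 min RT with compound; nitrocefin (2 uL of 800 uM stock) hydrolysis followed by 480 nm absorbance every 20 s over 4 min.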
An asterisk follows results filed as active; ? = inconclusive; . = not tested or not shown; ! = not active in a repeat; [ ] = dose if it differs, or a comment. Unless noted, calls come from the whole dose curve. Potency is the fitted concentration of half-maximal effect.

SMILES	LT uptake inh	Prx2 Sm inh	AmpC inh no det	AmpC det inh
O=C(O)CCSCc1ccc(I)cc1	1%[8 µM]	>57	2%[5.75 µM]	-2%[5.75 µM]
Cn1c(C(=O)N2CCN(c3ccccn3)CC2)cc2c(=O)n(C)c3ccccc3c21	14%	>57	4µM*[single pt active]	14%
CC1CCN(CCCNC(=O)c2cc3c(=O)n(C)c4ccccc4c3n2C)CC1	6.3µM*	>57	20%	12%
COC(=O)NC(CC(C)=O)c1ccc2c(c1)OCO2 (stereo unspecified)	-9%[8 µM]	.	.	.
O=C1c2ccccc2C(Nc2ccc(F)c(Cl)c2)N1c1ccccn1 (stereo unspecified)	-17%	>57	4µM*[single pt active]	13%
CC(=O)OCC1OC(C#CC(C)(C)C)C=CC1OC(C)=O (stereo unspecified)	-2%[8 µM]	.	.	.
N#Cc1c(NC(=O)Cn2c(=O)oc3ccccc32)oc(-c2ccccc2)c1-c1ccccc1	10µM*	>57	13µM*	1%
O=C1[C@H]2[C@H]3[C@H](O)[C@H](O)C/C(=N/OCc4ccccc4)[C@H]3CC[C@@H]2C(=O)N1c1cccc(Oc2ccccc2)c1	-7%[8 µM]	.	.	.
CO	8%	.	0%	11%
CO[C@H]1COC(=O)[C@@H](C)COC(=O)[C@@H](COCc2ccccc2)NC(=O)C/C=C\[C@H]1C	-5%[1.6 µM]	.	.	.
COc1cccc(C2CC(=O)N3CN(c4ccccc4F)CSC3=C2C#N)c1 (stereo unspecified)	?	>57	4µM*[single pt active]	8%
CC(C)=CCC/C(C)=C/COc1c2ccoc2cc2oc(=O)ccc12	?	>57	13µM*	14%
CCNc1ncc2nc(-c3ccccc3)c(=O)n(CCOC)c2n1	?	>57	12%	-2%
O=C1C2=CC[C@H]3C(=O)N(C[C@@H]4CCCO4)C(=O)[C@@H]3[C@@H]2[C@H](O)[C@@H]2O[C@H]12	-8%[8 µM]	.	.	.
COc1cccc(C(=O)Nc2ccc(C)cc2)c1	-17%	>57	-15%	2%
Cc1cccc(-n2nc3c(c2NC(=O)c2ccc(Br)o2)CSC3)c1	?	>57	10µM*	0%
CCCCN(CC)CCNC(=O)c1cc2c(=O)n(C)c3ccccc3c2n1C	5µM*	>57	4µM*[single pt active]	10%
CC(CC(=O)O)(CC(=O)O)C(=O)O	-5%[8 µM]	>57	0%[5.75 µM]	-7%[5.75 µM]
CCCCCCCCCC(=O)N[C@@H](CN1CCOCC1)[C@@H](O)c1ccccc1	-11%	>57	124%	-4%
Cn1cnnc1SCC(=O)Nc1sc2c(c1C(N)=O)CCC2	?	>57	10µM*	-8%
CCCC(=O)n1nc(-c2ccco2)nc1SCc1ccccc1	-3%	>57	10µM*	-7%
COc1ccc(C2CC(=O)N3CN(c4ccccc4F)CSC3=C2C#N)cc1OC (stereo unspecified)	10%	>57	1%	13%
O=C1c2ccccc2C(Nc2ccc(S(=O)(=O)N3CCCCC3)cc2)N1c1ccccn1 (stereo unspecified)	?	>57	3.2µM*[single pt active]	15%
CN(Cc1ccco1)c1nc(-c2ccccc2C(F)(F)F)nc2ccccc12	?	>57	27%	6%
COc1cc(-c2nc(-c3cccc(C)c3)no2)cc(OC)c1OC	?	.	68%	-1%
SMILES	LT uptake inh	Prx2 Sm inh	AmpC inh no det	AmpC det inh
Cc1nc2ccc(S(=O)(=O)NCC(=O)N3CCC(N4CCCCC4)CC3)cc2s1	-14%	>57	-8%	-4%
CCOc1ccccc1-n1nnnc1SCC(=O)Nc1cc(C)on1	-2%	>57	-13%	-8%
CCOC(=O)c1nnn(CC(=O)Nc2cc(Cl)ccc2C)c1C(=O)OCC	7.9µM*	>57	16%	-3%
O=C(Nc1ccc2c(c1)OCO2)c1ccc(COc2ccc3c(c2)CCC3)o1	6.3µM*	>57	-20%	-4%
Cc1ccc(S(=O)(=O)C2(C(=O)Nc3cccnc3)CC2)cc1	-9%	>57	4µM*[single pt active]	14%
CC1CCCC(C)N1c1nnc(N)s1 (stereo unspecified)	-6%	>57	4µM*[single pt active]	12%
N#CCc1ccccc1[N+](=O)[O-]	-3%	.	-5%	9%
CN1CCN(c2cc3c(c4c2[nH]c2ccccc24)C(=O)CC(C)(C)C3)CC1	?	>57	3.2µM*[single pt active]	12%
COc1ccc(S(=O)(=O)Cc2ccc(C(=O)N3CCN(Cc4ccccc4)CC3)o2)cc1	-11%	>57	109%	12%
Cc1sc2nc3ccc(N4CCCC4)nn3c(=O)c2c1C	-14%	>57	4µM*[single pt active]	18%
O=C1[C@H]2[C@H]3[C@H](O)[C@H](O)C/C(=N/OCc4ccccc4)[C@H]3CC[C@@H]2C(=O)N1Cc1ccc2c(c1)OCO2	5%[8 µM]	.	.	.
C=CCn1c2ccccc2c2nnc(SCN3C(=O)c4ccccc4C3=O)nc21	-16%	>57	16%	3%
Brc1ccc(-c2nnc3sc(CNCc4ccc5c(c4)OCO5)cn23)cc1	-10%	>57	4µM*[single pt active]	8%
CC(=O)c1cc(C)oc1C	12%	.	0%	9%
CCCc1cc(C(=O)Nc2sc(C)c(CC)c2C#N)no1	13µM*	>57	4µM*[single pt active]	13%
CCOC(=O)c1ccc2ncc(C(=O)OCC)c(NCCN(C)C)c2c1	1%	>57	3.2µM*[single pt active]	14%
O=C1CCc2cc(S(=O)(=O)NC(Cc3ccccc3)C(=O)NCC3CCCO3)ccc2N1 (stereo unspecified)	4%	>57	4µM*[single pt active]	13%
CCCS(=O)(=O)c1nnnn1-c1cccc(OC)c1	3.2µM*	>57	-8%	-7%
CC(C)C(NS(=O)(=O)c1ccc2c(c1)oc(=O)n2C)C(=O)N1CCN(c2ccccc2F)CC1 (stereo unspecified)	?	>57	4µM*[single pt active]	15%
Cc1ccc(S(=O)(=O)NCc2ccncc2)cc1	-3%	>57	-8%	-5%
COc1ccc2c(Cc3c4ccccc4cc4ccccc34)cncc2c1O	?	>57	-7%[5.75 µM]	-2%[5.75 µM]
CCOC(=O)N1CCN(c2c(NCc3cccs3)c(=O)c2=O)CC1	-25%	>57	4µM*[single pt active]	11%
CCc1ccc(-n2c(O)cnc2Nc2nc(C)cc(C)n2)cc1	-27%	>57	4µM*[single pt active]	10%
COc1ccccc1NC(=O)C1=C(C)Nc2ncnn2C1c1cccs1 (stereo unspecified)	?	>57	10%	-2%
